Assay outcomes deposited in PubChem by National Center for Advancing Translational Sciences (NCATS).
The list is not random: actives were taken first. Their share in the collection is about 18%.
RORgamma inh: qHTS for inhibitors of ROR gamma transcriptional activity | Nuclear receptor ROR-gamma (Mus musculus), P51450 | Drosophila S2 Gal4-RORgamma UAS-luciferase reporter, 20 h | Potency, µM (doses to about 53.6 µM), hits mostly inhibitors | 310,000 tested, 5.4% active | AID 2551, 2010; further: nearly all actives have a fitted effect of over 60% in size
Target sequence (P51450 whole entry, looked up, the tested form may be a part): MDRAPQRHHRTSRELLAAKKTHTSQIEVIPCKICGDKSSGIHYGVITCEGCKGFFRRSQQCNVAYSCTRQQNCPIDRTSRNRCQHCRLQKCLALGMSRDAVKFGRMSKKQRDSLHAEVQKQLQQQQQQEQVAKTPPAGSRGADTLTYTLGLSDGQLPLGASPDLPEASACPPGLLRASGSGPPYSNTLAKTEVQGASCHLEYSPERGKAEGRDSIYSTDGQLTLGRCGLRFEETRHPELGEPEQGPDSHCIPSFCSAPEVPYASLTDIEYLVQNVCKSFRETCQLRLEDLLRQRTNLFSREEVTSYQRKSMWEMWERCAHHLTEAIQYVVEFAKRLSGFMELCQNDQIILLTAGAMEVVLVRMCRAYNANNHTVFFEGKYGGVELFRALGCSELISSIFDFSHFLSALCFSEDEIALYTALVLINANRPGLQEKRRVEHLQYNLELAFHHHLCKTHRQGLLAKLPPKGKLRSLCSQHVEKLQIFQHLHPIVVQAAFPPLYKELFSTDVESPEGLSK
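Drosophila S2 cells stably expressing Gal4-DBD/mouse RORγ fusion under metallothionein promoter plus UAS-luciferase; compound 1 h, then 700 uM CuSO4 induction for 20 h at ambient temperature; inhibition read as reduced luminescence.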
VP16 counter: VP16 counterscreen qHTS for inhibitors of ROR gamma transcriptional activity | AID 2546, 2010 | Drosophila S2 Gal4-VP16 UAS-luciferase, luminescence, 20 h | Potency, µM (top dose mostly 53.6 µM), most hits filed as inhibitors | 310,000 tested, 3.5% active;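 further: Gal4-VP16 expression switched on by copper sulfate through the metallothionein promoter; nearly all actives have a fitted effect of over 50% in size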
TDP1 cell noCPT: qHTS for Inhibitors of human tyrosyl-DNA phosphodiesterase 1 (TDP1): qHTS in cells in absence of CPT. DT40 Tdp1-/- hTDP1 cells, no CPT, ATP luminescence, 48 h. AID 686978, 2013. Potency, µM (doses to about 46.2 µM), usual class: inhibitors. 420,000 tested, 15% active; further: nearly all actives have a fitted effect of over 55% in size
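Growth of hTDP1-complemented DT40 Tdp1-knockout cells is measured by ATP luminescence after at least 48 hr compound exposure at 37 °C, with DMSO substituting for the 20 nM CPT used in the parallel screen.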
IL1B secr inh: qHTS for Inhibitors of Inflammasome Signaling: IL-1-beta AlphaLISA Primary Screen | THP-1 LPS/ATP IL-1B secretion, AlphaLISA, 16 h; active compounds read low | AID 743279, 2014 | activity change, % at 57.5 µM | 360,000 tested, 4.7% active; in the data active means activity change below about -50%; inconclusive means mostly about -30% to -49%
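THP-1 cells pretreated 1 hr with compounds (up to 57.5 uM final), then stimulated with LPS (250 ng/mL final) plus ATP (1.25 mM final); secreted IL-1B measured by AlphaLISA after 16 hr, decreased signal indicating inhibition.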
LDHA inh: qHTS assay for inhibitors of human lactate dehydrogenase | activity change, % (values are at about 110 or 230 µM) | L-lactate dehydrogenase A chain (Homo sapiens), P00338 | 480,000 tested, 0.15% active | AID 1347041, 2019 | purified LDHA, NADH/diaphorase-resazurin fluorescence; active compounds read low; in the data active means activity change below about -30%; inconclusive means mostly about -25% to -30%
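LDH5 2 nM; NADH 0.06 mM, pyruvate 0.2 mM; 200 mM Tris pH 7.4, EDTA, Tween-20; 5 min RT. Detection: diaphorase 0.133 mg/mL + resazurin 37 µM, fluorescence ex540/em590 at 0 and 20 min; normalized to enzyme-free and DMSO wells.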
TDP1 cell CPT: qHTS for Inhibitors of human tyrosyl-DNA phosphodiesterase 1 (TDP1): qHTS in cells in presence of CPT; chicken DT40 Tdp1-/-;hTDP1 cells + 20 nM CPT, ATP luminescence, 48 h; Potency, µM (titrated, usually from 46.2 µM), hits mostly inhibitors; 420,000 tested, 12% active; further: nearly all actives have a fitted effect of over 55% in size
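Chicken DT40 Tdp1-/- cells complemented with human TDP1, 400 cells/well, exposed to compounds plus 20 nM camptothecin for at least 48 h at 37 C; viability read as ATP content by CellTiter-Glo luminescence.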
Numbers stand for hits; [ ] = another dose, or the depositor's remark. Unless noted, the call rests on the fitted dose curve; in most records, active means well fitted curve in the direction sought with a large enough effect; inconclusive means small, poorly fitted or top-dose-only effect, or another doubt; inactive means no such curve, though single readings can be large; an effect the other way counts as inactive or inconclusive.

For COc1ccccc1NC(=O)CSc1oc(-c2ccco2)nc1S(=O)(=O)c1ccc(C)cc1 the results were TDP1 cell noCPT inconclusive, LDHA inh inactive and TDP1 cell CPT 23µM.
`O=C(CN1CCCCC1)Nc1c(-c2ccccc2)c2cc(Br)ccc2[nH]c1=O` gave LDHA inh inactive.
CC1(C)Cc2c(sc3c2c(=N)n(Cc2ccco2)c(=O)n3CC(=O)Nc2cccc(Cl)c2)CO1 was read as RORgamma inh inconclusive, VP16 counter inactive, TDP1 cell noCPT 21µM, IL1B secr inh inconclusive, LDHA inh inactive and TDP1 cell CPT inconclusive.
`NC(=O)Cn1c(=O)n(CCCCCC(=O)NCc2ccccc2Cl)c(=O)c2sccc21` gave TDP1 cell noCPT inconclusive, LDHA inh inactive and TDP1 cell CPT inconclusive.
COc1ccccc1CCn1cnc(Cc2cccc(F)c2)c1C(C)C was read as TDP1 cell noCPT inconclusive, IL1B secr inh inactive, LDHA inh inactive and TDP1 cell CPT inconclusive.
For CC[C@]12CCCN3CCc4c(n(c5ccccc45)C(=O)C1)[C@@H]32 the results were TDP1 cell noCPT 6.5µM, IL1B secr inh inactive, LDHA inh inactive and TDP1 cell CPT inactive.
`CC(C)/C=N/Nc1nc(-c2ccc(Br)cc2)cs1` gave RORgamma inh inconclusive, VP16 counter inactive, TDP1 cell noCPT 16µM, IL1B secr inh inactive, LDHA inh inactive and TDP1 cell CPT 23µM.
`Cc1ccc(S(=O)(=O)CCC(=O)Nc2nc(-c3ccccn3)cs2)cc1` gave TDP1 cell noCPT 5.8µM, IL1B secr inh inactive, LDHA inh inactive and TDP1 cell CPT 6.51µM.
For N=c1c2c(-c3ccccc3)c(-c3ccccc3)n(Cc3ccccc3)c2ncn1CCO the results were RORgamma inh inactive, VP16 counter inactive, TDP1 cell noCPT inactive, IL1B secr inh -107, LDHA inh inactive and TDP1 cell CPT inactive.
Screening COc1ccc(Br)cc1C(=O)NCC1(c2ccccc2)CCOCC1 returned LDHA inh inactive.
Screening Cc1ccn2c(Nc3ccc(F)cc3)c(-c3ccccn3)nc2c1 returned TDP1 cell noCPT 13µM, LDHA inh inactive and TDP1 cell CPT 10.3µM.
`CCc1cc(C(c2cccc(OC)c2)N2CCOCC2)c(NC(=O)c2ccccc2)s1` (stereo unspecified) gave RORgamma inh inactive, VP16 counter inactive, TDP1 cell noCPT 15µM, IL1B secr inh inconclusive, LDHA inh inactive and TDP1 cell CPT inconclusive.
Screening COc1ccc(Nc2nc(-c3ccc4c(c3)CCC(=O)N4)cs2)cc1 returned LDHA inh inactive.
For COc1ccc(OC)c(S(=O)(=O)N2CCCC(C)C2)c1 (stereo unspecified) the results were RORgamma inh inactive, VP16 counter inactive, TDP1 cell noCPT inactive, IL1B secr inh inactive, LDHA inh inactive and TDP1 cell CPT inactive.
CN(C)c1ccc(C#N)cc1 was read as LDHA inh inactive.
CC(C)c1ccc2oc(-c3cccc(NC(=O)c4ccc5c(c4)OCCO5)c3)nc2c1 was read as TDP1 cell noCPT 16.4µM, LDHA inh inactive and TDP1 cell CPT inconclusive.
COc1ccc(Br)cc1/C=N/O was read as LDHA inh inactive.
For CN(Cc1ccccc1)C(=O)c1cc(-c2ccncc2)nc2ccccc12 the results were LDHA inh inactive.
For CNC(=S)N(Cc1cccs1)Cc1cc2cc(OC)c(OC)cc2[nH]c1=O the results were RORgamma inh inactive, VP16 counter inactive, TDP1 cell noCPT 18.4µM, IL1B secr inh inactive, LDHA inh inactive and TDP1 cell CPT inconclusive.
O=[N+]([O-])c1ccc(NC(=S)NCCc2ccc(Cl)cc2)cc1 was read as RORgamma inh 0.63µM, VP16 counter 3.5µM, TDP1 cell noCPT 5.2µM, IL1B secr inh -55, LDHA inh inactive and TDP1 cell CPT 2.3µM.
Screening Cc1cccc(C(=O)NCc2nc(C)cs2)n1 returned LDHA inh inactive.
`Cc1c(C(=O)Nc2ccccc2Br)oc2ccc(S(=O)(=O)N3CCCCC3)cc12` gave TDP1 cell noCPT inconclusive, LDHA inh inactive and TDP1 cell CPT inconclusive.
`O=C1CCCC(=O)N1c1ccc(O)cc1` gave RORgamma inh inactive, VP16 counter inactive, TDP1 cell noCPT inactive, IL1B secr inh inactive, LDHA inh inactive and TDP1 cell CPT inactive.
Screening CCCCn1c(=N)n(CC(O)COc2ccc(C)cc2)c2ccccc21 (stereo unspecified) returned RORgamma inh inactive, VP16 counter inactive, TDP1 cell noCPT 4.11µM, IL1B secr inh -73.2, LDHA inh inactive and TDP1 cell CPT 6.51µM.
Screening CN(C)CCCN(C(=O)CCc1ccccc1)c1nc2ccc(Cl)cc2s1 returned RORgamma inh inactive, VP16 counter inconclusive, TDP1 cell noCPT 23.1µM, LDHA inh inactive and TDP1 cell CPT 23.1µM.
For CCN1CCN(c2cc(C)c3cc(NC(=O)c4ccc5c(c4)OCO5)ccc3n2)CC1 the results were RORgamma inh inconclusive, VP16 counter inconclusive, TDP1 cell noCPT 15µM, IL1B secr inh inactive, LDHA inh inactive and TDP1 cell CPT 12µM.
COc1ccc(-n2c(=O)c3ccccc3n(Cc3ccccc3C)c2=O)c(OC)c1 was read as TDP1 cell noCPT inconclusive, LDHA inh inactive and TDP1 cell CPT 21µM.
CC(C)(C)c1noc(CN2CCN(c3cccc(F)c3C#N)CC2)n1 was read as LDHA inh inactive.
CC(NC(=O)/C=C/c1ccc(Br)cc1)c1ccccc1 (stereo unspecified) was read as RORgamma inh inactive, VP16 counter inactive, TDP1 cell noCPT inconclusive, IL1B secr inh inactive, LDHA inh inactive and TDP1 cell CPT 16.4µM.
O=C(Nc1ccccc1N1CCOCC1)c1ccc2ccccc2n1 was read as RORgamma inh inactive, VP16 counter inactive, TDP1 cell noCPT 16µM, IL1B secr inh inactive, LDHA inh inactive and TDP1 cell CPT inconclusive.
For C#CCN(C[C@@H]1[C@@H](OC(=O)NCc2ccccc2F)[C@@H](OC(=O)NCc2ccccc2F)CN(C(=O)OC(C)C)N1C(=O)OC(C)C)S(=O)(=O)c1ccc(C)cc1 the results were TDP1 cell noCPT 7.31µM, IL1B secr inh inactive, LDHA inh inactive and TDP1 cell CPT 7.31µM.
